{"source": "the supplement of paper PMC3484114", "note": "± gives the standard deviation.", "data": [{"system": "OVCAR-3-derived ovarian cancer stem-like cells (spheroids)", "experiment": "cell growth relative to untreated control; higher = more growth (less inhibition)", "conditions": "2.29 µM; 96 h", "in_short": "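Stem-like cells derived from OVCAR-3 spheroids were dissociated with trypsin and seeded at 50,000 cells/mL in stem cell medium in ultra-low attachment 96-well plates, then preincubated for 24 h. Each compound was added at 2.29 uM to 4 replicate wells and left for 96 h at 37°C, 5% CO2. Viability came from TOX8 resazurin fluorescence (ex 560/em 590 nm) read after 4 h. Percent growth was expressed relative to untreated wells, after blank subtraction and removal of outliers by the Grubbs test.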", "units": {"cell growth": "%"}, "values": [{"smiles": "COC1CC(OC2CCC3(C=O)C4CCC5(C)C(C6=CC(=O)OC6)CCC5(O)C4CCC3(O)C2)OC(C)C1OC1OC(COC2OC(CO)C(O)C(O)C2O)C(O)C(O)C1O", "note": "(stereo not given)", "cell growth": "63.1 ± 13"}, {"smiles": "C[C@@H]1CC[C@@]2(OC1)O[C@H]1CC3[C@@H]4CC=C5C[C@@H](O[C@@H]6O[C@H](CO)[C@@H](O[C@@H]7O[C@@H](C)[C@H](O[C@@H]8O[C@@H](C)[C@H](O)[C@@H](O)[C@@H]8O)[C@@H](O)[C@H]7O)[C@H](O)[C@H]6O[C@@H]6O[C@@H](C)C(O)[C@@H](O)[C@H]6O)CC[C@]5(C)[C@H]4CC[C@]3(C)[C@H]1[C@@H]2C", "note": "(stereo not given in full)", "cell growth": "8.03 ± 3.1"}, {"smiles": "CC(=O)[O][Pb]([O]C(C)=O)([c]1ccccc1)[c]1ccccc1", "cell growth": "80.2 ± 14"}, {"smiles": "COc1cc([C@@H]2c3cc4c(c(O)c3C[C@H]3COC(=O)[C@@H]32)OCO4)cc(OC)c1OC", "cell growth": "31.1 ± 4.7"}, {"smiles": "C=C1C(=O)O[C@@H]2C[C@@H](C)[C@@H]3C=CC(=O)[C@@]3(C)[C@@H](O)[C@H]12", "cell growth": "14.5 ± 2.5"}, {"smiles": "NC(=O)OCc1c(O)c2c(c(O)c1COC(N)=O)C(=O)C=CC2=O", "cell growth": "95.9 ± 14"}, {"smiles": "CCCCCn1cc2c3c(cccc31)C1C=C(C)CN(C)[C@@H]1C2.Cc1ccc(C(=O)OC(C(=O)O)C(OC(=O)c2ccc(C)cc2)C(=O)O)cc1", "note": "(stereo not given)", "cell growth": "78.9 ± 11"}, {"smiles": "COc1ccc(NC2=NCCO2)c2c1CCCC2", "cell growth": "98.5 ± 10"}, {"smiles": "CC[C@@]1(O)C[C@H](OC2CC(N(C)C)C(O)C(C)O2)c2c(O)c3c(c(O)c2[C@H]1OC1CC(N(C)C)C(O)C(C)O1)C(=O)c1cccc(O)c1C3=O", "note": "(stereo not given in full)", "cell growth": "58.8 ± 56"}, {"smiles": "CCCC/C=C/C=C/C=C/CCCCCCCC(=O)OCC(COC(=O)CCCCCCC/C=C/C1C=CC(CCCC)C(C(=O)O)C1C(=O)O)OC(=O)CCCCCCC/C=C/C=C/C=C/CCCC.OCCNCO", "note": "(stereo not given)", "cell growth": "115 ± 16"}]}]}
